Measured values: PubChem BioAssay (NCATS)
Records with an inconclusive call do not appear. Entries that show only a call come without a potency. The source made the active and inactive calls. Calls follow the shape of the dose curve; as a rule, active = well fitted inhibition curve with a large enough effect; inconclusive = small, poorly fitted or top-dose-only effect; inactive = flat fitted curve, though single readings scatter.

System: Zika virus NS2B-NS3 protease
Assay: Primary screen GU AMC qHTS for Zika virus inhibitors (AID 1347154); also: nearly all actives have a fitted effect of over 70% in size
Conditions: Zika NS2B-NS3 unlinked protease, AMC fluorogenic substrate; series mostly up to 54.1 µM
Outline: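 Unlinked Zika NS2B hydrophilic domain–NS3 protease complex at 25 nM in 10 mM Tris-HCl pH 8.0, 0.01% Tween 20, with an AMC peptide substrate. Fluorescence change (340/450 nm) over 15 min at room temperature, normalized to controls, fitted to 4-parameter Hill.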

Q: `CN1C[C@@H](NS(=O)(=O)N(C)C)C[C@@H]2c3cccc4c3c(cn4C)C[C@H]21` was tested. Which Potency did it give?
A: Its Potency is “inactive”.

Q: For `c1ccc2nc(N3CCNCC3)ccc2c1`, which Potency is on record?
A: The Potency was “inactive”.

Q: Which Potency does the source give for `O=C1NCN(c2ccccc2)C12CCN(CCCOc1ccc(F)cc1)CC2` here?
A: The Potency was “inactive”.

Q: `CCNc1nc(Cl)nc(NCC)n1` was tested. Which Potency did it give?
A: The Potency was “inactive”.

Q: How did the Potency turn out when `CCN(CC)CCOC(=O)C(C)(c1ccccc1)c1ccccc1` was run?
A: Its Potency is “inactive”.

Q: How did the Potency turn out when `CC(Cc1ccc2c(c1)OCO2)NO` (stereo not drawn) was run?
A: Its Potency is “inactive”.

Q: `c1cc2c(c(N3CCNCC3)c1)OCCO2` was tested. Which Potency did it give?
A: The Potency was “inactive”.

Q: `CCOC(=O)C(c1c(O)c2ccccc2oc1=O)c1c(O)c2ccccc2oc1=O` was tested. Which Potency did it give?
A: The Potency was “inactive”.

Q: `CN(C)C(=O)Oc1cc(OC(=O)N(C)C)cc(C(O)CNC(C)(C)C)c1` (stereo not drawn) was tested. Which Potency did it give?
A: Its Potency is “inactive”.

Q: With `CCOP(=S)(OCC)O/N=C(\C#N)c1ccccc1` as the compound, how does the Potency read?
A: Its Potency is “inactive”.

Q: For `CNC(C)Cc1ccc2c(c1)OCO2` (stereo not drawn), which Potency is on record?
A: Its Potency is “inactive”.

Q: Which Potency does the source give for `O=C1CN2CCOC2(c2ccccc2Cl)c2cc(Cl)ccc2N1` (stereo not drawn) here?
A: The Potency was “inactive”.

Q: For `CCCOC(=O)Cc1ccc(OCC(=O)N(CC)CC)c(OC)c1`, which Potency is on record?
A: The Potency was “inactive”.

Q: `Cc1cccc(Cc2cnc[nH]2)c1C` was tested. Which Potency did it give?
A: The Potency was “inactive”.

Q: `CCC1(c2cccc(O)c2)CCCCN(C)C1` (stereo not drawn) was tested. Which Potency did it give?
A: The Potency was “inactive”.

Q: How did the Potency turn out when `ClCc1cccc(Cl)c1` was run?
A: The Potency was “inactive”.

Q: How did the Potency turn out when `COc1cc(CC#N)cc(OC)c1OC` was run?
A: Its Potency is “inactive”.

Q: With `CC1N=C(N)OC1c1ccccc1` (stereo not drawn) as the compound, how does the Potency read?
A: The Potency was “inactive”.

Q: Which Potency does the source give for `Oc1ccc2[nH]cc(CCCCN3CC=C(c4ccccc4)CC3)c2c1` here?
A: Its Potency is “inactive”.

Q: `CC(C)C(Br)C(=O)NC(N)=O` (stereo not drawn) was tested. Which Potency did it give?
A: Its Potency is “inactive”.

Q: Which Potency does the source give for `C[C@@H]1CN(C2CCC(C#N)(c3ccc(F)cc3)CC2)CC[C@]1(C(=O)O)c1ccccc1` (stereo partly drawn) here?
A: The Potency was “inactive”.

Q: With `CN1C2CCC(C)(C)C1CC(OC(=O)C(O)(c1cccs1)c1cccs1)C2` (stereo not drawn) as the compound, how does the Potency read?
A: Its Potency is “inactive”.

Q: `COc1ccc2c3c1O[C@H]1[C@@H](O)C=C[C@H]4[C@@H](C2)N(C)CC[C@@]341` was tested. Which Potency did it give?
A: The Potency was “inactive”.

Q: For `CCN1CCCC1CNC(=O)C(O)(c1ccccc1)c1ccccc1` (stereo not drawn), which Potency is on record?
A: Its Potency is “inactive”.

Q: For `CCC1(CC)C(=O)NC(=O)NC1=O`, which Potency is on record?
A: The Potency was “inactive”.

Q: With `CC(C(O)c1ccccc1)N(C)C/C=C/c1ccccc1` (stereo not drawn) as the compound, how does the Potency read?
A: Its Potency is “inactive”.

Q: `CC(CC(C#N)(c1ccccc1)c1ccccc1)N(C)C` (stereo not drawn) was tested. Which Potency did it give?
A: Its Potency is “inactive”.

Q: Which Potency does the source give for `ClCCCN1CCN(c2cccc(Cl)c2)CC1` here?
A: The Potency was “inactive”.

Q: Which Potency does the source give for `CN(C)CCc1c[nH]c2cccc(O)c12` here?
A: Its Potency is “inactive”.

Q: `CC(C)NCC(O)c1ccc(N)c(C#N)c1` (stereo not drawn) was tested. Which Potency did it give?
A: The Potency was “inactive”.

Q: How did the Potency turn out when `COc1cc(C[C@@H](C)N)c(OC)cc1C` was run?
A: Its Potency is “inactive”.

Q: Which Potency does the source give for `CC(C)=C[C@@H]1[C@@H](C(=O)OCc2coc(Cc3ccccc3)c2)C1(C)C` here?
A: Its Potency is “inactive”.

Q: Which Potency does the source give for `COP(=O)(OC)C(O)C(Cl)(Cl)Cl` (stereo not drawn) here?
A: Its Potency is “inactive”.

Q: With `NC1(c2ccccc2)CCCCC1` as the compound, how does the Potency read?
A: The Potency was “inactive”.

Q: `C#C[C@]1(O)C=C[C@H]2[C@@H]3CCC4=CC(=O)CC[C@@H]4[C@H]3CC[C@@]21CC` was tested. Which Potency did it give?
A: The Potency was “inactive”.

Q: `CCC(=O)O[C@H]1CC[C@H]2[C@@H]3CCC4=CC(=O)CC[C@]4(C)[C@H]3CC[C@]12C` was tested. Which Potency did it give?
A: The Potency was “inactive”.

Q: Which Potency does the source give for `CC[C@H]1C[C@@H]2C[C@H]3c4[nH]c5ccc(OC)cc5c4CCN(C2)[C@@H]13` here?
A: The Potency was “inactive”.

Q: For `Cc1ccc(N=CN(C)C=Nc2ccc(C)cc2C)c(C)c1`, which Potency is on record?
A: Its Potency is “inactive”.
